Screens deposited in PubChem BioAssay by National Center for Advancing Translational Sciences (NCATS).
Most compounds without a hit are left out; they make up all but 6.2% or so of the library.
HT1080 IDH1KD tx – qHTS for induction of synthetic lethality in tumor cells producing 2HG: qHTS for the HT-1080-IDH1KD cell line. HT-1080 IDH1 knockdown viability, ATP luminescence, 48 h. Potency, µM (series often up to 46.1 µM), for the others: at the top dose activity, negative = toxicity, hits mostly cytotoxic. hit rate 2% among 360,000;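 note: 0% = DMSO wells and -100% = cell-free medium wells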
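Luminescent ATP read-out (CellTiter-Glo, 10 min at room temperature) after 48 h compound exposure at 37 °C gave viability of IDH1-knockdown HT-1080 cells. Activity was normalised to DMSO and cell-free wells, then fitted as concentration-response curves.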
ATXN2 expr inh – Primary qHTS for Inhibitors of ATXN expression; HEK-293 ATXN2-luciferase reporter, luminescence, 24 h; Potency, µM (top dose mostly 57 µM), inactives show at the top dose activity change, negative = inhibition, hits mostly inhibitors; hit rate 0.72% among 360,000; AID 1745845, 2022; note: % is set by controls: 0 for no effect and ±100 for the full control effect; nearly all actives have a fitted effect of over 55% in size
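ATXN2-luciferase reporter cells (luciferase flanked by upstream and downstream ATXN2 gene portions) were treated 24 h at 37 °C with compounds at up to 57 uM. SteadyGlo luminescence gave expression; GF-AFC fluorescence gave viability.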
KB-V1 cytotox – qHTS assay for MDR1-selective chemotherapeutics: Primary screen using the drug-selected MDR subline cells KB-V1; KB-V1 MDR cells viability, CellTiter-Glo, 72 h; Potency, µM (doses to about 46.1 µM), actives largely listed as cytotoxic; hit rate 3.4% among 400,000; AID 1347076, 2019; note: % is set by controls: 0 for no effect and ±100 for the full control effect; nearly all actives have a fitted effect of over 60% in size
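Potencies derive from concentration-effect curves fitted to normalized luminescence (CellTiter-Glo) of KB-V1 cells treated for 72 h at 37 degrees C in phenol-red-free DMEM containing 10% FBS.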
S2 tox – Viability Counterscreen for Primary qHTS for Inhibitors of ATXN expression | hit rate 0.49% among 400,000 | Potency, µM (titrated, usually from 56.7 µM), actives largely listed as cytotoxic | S2 cells (HEK-293 line with an ATXN2-luciferase reporter) viability, CellTiter-Fluor protease fluorescence, 24 h; note: nearly all actives have a fitted effect of over 40% in size
HT1080-NT tox – qHTS for induction of synthetic lethality in tumor cells producing 2HG: qHTS for the HT-1080-NT fibrosarcoma cell line; HT-1080-NT fibrosarcoma viability, CellTiter-Glo ATP luminescence, 48 h; Potency, µM (titrated, usually from 46.1 µM), without a hit: at the top dose activity, negative = less viability, actives largely listed as cytotoxic; hit rate 1.6% among 360,000; AID 686970, 2013;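 note: NT is the 2HG producing partner of a matched IDH1 knockdown line; 0% = DMSO-treated cells and -100% = media-only wells without cells; nearly all actives have a fitted effect of over 55% in size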
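Compounds were tested in concentration-response format on HT-1080-NT cells for 48 hours at 37 degrees C. Cell viability came from CellTiter-Glo luminescence; curves were classified by r2, response magnitude and activity.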
KB-3-1 cytotox – qHTS assay for MDR1-selective chemotherapeutics: Primary screen using the parental adenocarcinoma cell KB-3-1 | KB-3-1 viability, CellTiter-Glo ATP luminescence, 72 h | Potency, µM (highest dose often 46.1 µM), hits mostly cytotoxic | hit rate 1.4% among 400,000 | AID 1347075, 2019; note: % is set by controls: 0 for no effect and ±100 for the full control effect; nearly all actives have a fitted effect of over 60% in size
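Luminescent ATP read-out (CellTiter-Glo) measures survival of drug-naive KB-3-1 cells after 72 h compound exposure at 37 °C. Titration series was screened from lowest to highest concentration, with DMSO vehicle plates as background controls.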
* hit, by the source's call; i = inactive; ? = inconclusive; / = no result shown; [ ] = dose if it differs, or a comment. Calls come from the whole dose curve; as a rule, active = well fitted curve in the direction sought with a large enough effect; inconclusive = small, poorly fitted or top-dose-only effect, or another doubt; inactive = no such curve, though single readings can be large; an effect the other way counts as inactive or inconclusive. Potency is the fitted concentration of half-maximal effect.

SMILES	HT1080 IDH1KD tx	ATXN2 expr inh	KB-V1 cytotox	S2 tox	HT1080-NT tox	KB-3-1 cytotox
NC(CCc1ccccc1)c1csc(Nc2nncc3ccccc23)n1 (centres undefined)	?	-22%	i	i	?	i
Cc1cccc(N(C)C(=O)CCNS(=O)(=O)c2ccc3c(c2)CCN3C(=O)C2CC2)c1	/	3%	i	i	/	i
Cc1ccc2onc(CC(=O)N3CCN(c4cccc(C)c4C)CC3)c2c1	/	-1%	i	i	/	i
CCOC(=O)CN(C(=O)COc1nc(-c2ccccc2)cc(C)c1C#N)c1ccccc1	13%	-7%	i	i	9%	?
Cc1ccc(CC(=O)Nc2ccccc2-c2ccccc2)cc1C	15%	4%	21µM*	i	12%	i
COc1cc2c(NC3CCN(C)CC3)nc(N3CCCN(C)CC3)nc2cc1O	10%	/	/	/	-2%	/
COCCN(Cc1cc2cc3c(cc2nc1Cl)OCO3)C(=O)Nc1ccc(OC)cc1	9%	/	?	i	8%	?
CCN(CC(=O)Nc1ccccc1-c1ccccc1)Cc1nc2ccccc2c(=O)[nH]1	4.6µM*	-24%[11.3 µM]	?	i	5.8µM*	8.2µM*
CC(=O)c1cccc(NC(=O)c2cccc3c(-c4cccc(C(N)=O)c4)coc23)c1	-21%	32µM*	i	?	?	?
CC(C)Oc1ccc(C(=O)Nc2ccc(Cl)c(S(=O)(=O)Nc3ccc(Cl)cc3)c2)cc1	-28%	?	5.8µM*	?	?	?
CCCCCC[C@@H](CCC)C(=O)O	/	-13%	/	i	/	/
CCOc1ccc(S(=O)(=O)N2CCN(C(=O)c3cc4c(s3)CCCC4)CC2)cc1	-1%	9%	3.3µM*	i	-3%	12µM*
COc1ccc(C(=O)N[C@H](C(=O)Nc2nc3ccccc3[nH]2)C(C)C)cc1	5.8µM*	-13%	16µM*	/	5.8µM*	2.1µM*
Cc1ccn2c(Nc3ccc(F)cc3)c(-c3ccccn3)nc2c1	/	0%	?	?	/	i
CCCN(CCC)CCCNC(=O)c1cc2c(-c3ccc(OC)c(OC)c3)nn(C)c2s1	21µM*	-19%	?	i	?	i
COc1cccc(-c2cnc3c(NC(C)=O)cc(-c4ccccc4OC)cn23)c1	?	-37%	i	?	?	i
COc1ccc(-c2cc(C(F)(F)F)nc(-n3cc(Cl)cn3)n2)cc1	3%	-19%	23µM*	i	?	i
O=C(N/N=C/c1ccccn1)c1[nH]c2ccc([N+](=O)[O-])cc2c1-c1ccccc1	?	?	?	?	?	9.2µM*
Clc1cccc(-c2nc(NCCN3CCOCC3)c3ccccc3n2)c1	?	-24%	21µM*	i	?	i
COc1cc(S(=O)(=O)Nc2cccc(C)c2)ccc1NC(=O)c1cccnc1	-8%	-3%	21µM*	i	-2%	?
CCN(CC)CCNc1ncnc2c1sc1nc(N3CCCC3)c3c(c12)CC(C)(C)OC3	18µM*	-33%	i	i	16µM*	i
COc1cc(/C=N/NC(=O)C(=O)/C=C2\NC3(CCCC3)Cc3ccccc32)ccc1O	-25%	-5%	?	?	-18%	i
CC(C)Cc1nc2oc3c(=O)[nH]cnc3c2c2c1CCCC2	-9%	-3%	18µM*	?	7%	i
CC(=O)Nc1ccc(N=Nc2ccccc2)cc1	0%	65%	i	i	1%	i
COC(=O)[C@@]12C[C@@H](CC(=O)NCc3ccc(OC)c(OC)c3)C(=O)N(Cc3cccc4ccccc34)C1=CCC(C)(C)C2	-28%	/	21µM*	/	?	i
